Experimental data from PubChem BioAssay.

Test: JC-1 mitochondrial potential readout, lung cancer cells – cell-based, A549, JC-1 fluorescence, basal, 24 h, 100 nL, profiling panel (AID 1138);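 note: A549 lung adenocarcinoma cells under basal conditions with no added stimulus; test concentration not given here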
Details: higher = more signal

SMILES | z-score
COC(=O)[C@@]1(Cc2ccccc2)[C@H]2c3cc(C(=O)N4CCCC4)n(C)c3C[C@H]2CN1C(=O)c1ccccc1 | 0.244
O=C1O[C@H](c2ccccc2)[C@H](c2ccccc2)N2[C@H]1[C@@H](C(=O)Nc1nc3ccccc3s1)[C@]1(C(=O)Nc3ccccc31)[C@H]2c1ccc(O)cc1 | -2.12
CCN(CC)c1ccc(N2CC=CC34O[C@@H]5C=CCCOC(=O)C5[C@H]3C(=O)N(CCCCCO)[C@@H]4C2=O)cc1 (some centres undefined) | 2.56
COCCOC(=O)N1C(=O)[C@@]2(c3cc(C#CCC(C(=O)OC)C(=O)OC)ccc31)[C@H](c1ccc(O)cc1)N1[C@H](c3ccccc3)[C@H](c3ccccc3)OC(=O)[C@H]1[C@@H]2C(N)=O | -0.82
NC(=O)NCC#Cc1ccc2c(c1)[C@]1(C(=O)N2)[C@H](C(=O)N2CCCCCCC2)[C@H]2C(=O)O[C@H](c3ccccc3)[C@H](c3ccccc3)N2[C@@H]1c1ccc(OCCO)cc1 | -1.62
CC(C)N1CC=CC23O[C@@H]4C=CCOC(=O)[C@@H]4[C@H]2C(=O)N(CCO)[C@@H]3C1=O (some centres undefined) | -0.346
COc1ccc(CCNC(=O)[C@@]2(c3ccc([N+](=O)[O-])cc3)CC(=O)N(CC34CC5CC(CC(C5)C3)C4)[C@@H]2c2ccc(CO)cc2)cc1 | -0.483
COCCOC(=O)N1C(=O)[C@@]2(c3ccccc31)[C@H](C(=O)NC[C@H](O)c1ccccc1)[C@H]1C(=O)O[C@H](c3ccccc3)[C@H](c3ccccc3)N1[C@@H]2c1ccc(OCCO)cc1 | -0.542
COc1ccc(C(O)C2C=CC3C(=O)NC(=O)C3N2Nc2ccccn2)cc1OCc1ccccc1 (centres undefined) | 1.73
COCCOC(=O)N1C(=O)[C@@]2(c3cc(C#CC4=CCCCC4)ccc31)[C@H](C(=O)NC[C@H](O)c1ccccc1)[C@H]1C(=O)O[C@H](c3ccccc3)[C@H](c3ccccc3)N1[C@@H]2c1ccc(O)cc1 | -1.23
COc1ccc([Si](C)(C)[C@@H]2[C@@H](CCn3cc([C@H](O)c4ccccc4)nn3)O[C@]3(C(=O)N(Cc4ccc(N5C(=O)c6cccc7cccc5c67)cc4)c4ccccc43)[C@H]2C)cc1 | 1.57
[N-]=[N+]=NCc1ccccc1C[C@]1(C(=O)O)N=C(c2ccc(OCCCO)cc2)O[C@H]1c1ccccc1CN=[N+]=[N-] | 0.0653
CC(C)NC(=O)[C@@H]1c2ccccc2C(=O)N(Cc2ccccc2)[C@H]1c1ccc(CO)cc1 | 0.484
COCCOC(=O)N1C(=O)[C@@]2(c3cc(C#CCNC(N)=O)ccc31)[C@H](c1ccccc1OCCO)N1[C@H](c3ccccc3)[C@H](c3ccccc3)OC(=O)[C@H]1[C@@H]2C(N)=O | -1.24
O=C1C2C=CC(C(O)c3ccc(B(O)O)cc3)N(Nc3ccccc3)C2C(=O)N1c1ccccc1 (centres undefined) | -1.4
COC(=O)[C@@]1(Cc2ccc(F)cc2)[C@H]2c3cc(C(=O)N(C)C)n(CCc4ccccn4)c3C[C@H]2CN1C(=O)c1ccccc1 | -0.201
Cc1ccc(S[C@]2(C(=O)NC3CC3)CC(=O)N(Cc3ccccc3)[C@@H]2c2ccc(CO)cc2)cc1 | 0.424
O=C1C2C=CC(C(O)c3ccc(F)cc3)N(Nc3ccccc3)C2C(=O)N1c1ccccc1 (centres undefined) | -0.101
Cc1cc(C)c(C(O)C2C=CC3C(=O)N(C)C(=O)C3N2Nc2ccccc2)c(C)c1 (centres undefined) | 0.362
[N-]=[N+]=NCc1ccccc1C[C@]1(C(=O)NCCN2CCOCC2)N=C(c2ccc(OCCCO)cc2)O[C@H]1c1ccccc1N=[N+]=[N-] | 1.29
O=C(OCCF)C1=CCC(c2cccc(Cl)c2)O1 (centres undefined) | -0.218
[N-]=[N+]=NCc1ccccc1C[C@]1(C(=O)NCC(O)CO)N=C(c2ccc(OCCCO)cc2)O[C@H]1c1ccccc1N=[N+]=[N-] (some centres undefined) | 1.63
COCC1=C2[C@@H](CCc3ccccc3)OB(O)C[C@@H]2[C@@H]2C(=O)N(Cc3ccccc3)C(=O)[C@@H]2C1 | 0.092
[N-]=[N+]=Nc1ccccc1[C@H]1OC(c2ccc(OCCCO)cc2)=N[C@@]1(CCS(=O)(=O)c1ccccc1)C(=O)O | -1.72
